Only some compounds are listed: those with a hit (about 1.4% of all), similar ones and a draw of the others.
eLon inh: E. coli protease La inhibition | inhibition, % at 7.94 µM | 360,000 compounds, 0.42% hits | purified E. coli Lon protease, fluorescence polarization | P0A9M0; in the data active means inhibition above about 13%, passing the limit was not always enough;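 further: 0% = enzyme with probe and DMSO and 100% = no enzyme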
Target sequence (P0A9M0 whole entry, looked up): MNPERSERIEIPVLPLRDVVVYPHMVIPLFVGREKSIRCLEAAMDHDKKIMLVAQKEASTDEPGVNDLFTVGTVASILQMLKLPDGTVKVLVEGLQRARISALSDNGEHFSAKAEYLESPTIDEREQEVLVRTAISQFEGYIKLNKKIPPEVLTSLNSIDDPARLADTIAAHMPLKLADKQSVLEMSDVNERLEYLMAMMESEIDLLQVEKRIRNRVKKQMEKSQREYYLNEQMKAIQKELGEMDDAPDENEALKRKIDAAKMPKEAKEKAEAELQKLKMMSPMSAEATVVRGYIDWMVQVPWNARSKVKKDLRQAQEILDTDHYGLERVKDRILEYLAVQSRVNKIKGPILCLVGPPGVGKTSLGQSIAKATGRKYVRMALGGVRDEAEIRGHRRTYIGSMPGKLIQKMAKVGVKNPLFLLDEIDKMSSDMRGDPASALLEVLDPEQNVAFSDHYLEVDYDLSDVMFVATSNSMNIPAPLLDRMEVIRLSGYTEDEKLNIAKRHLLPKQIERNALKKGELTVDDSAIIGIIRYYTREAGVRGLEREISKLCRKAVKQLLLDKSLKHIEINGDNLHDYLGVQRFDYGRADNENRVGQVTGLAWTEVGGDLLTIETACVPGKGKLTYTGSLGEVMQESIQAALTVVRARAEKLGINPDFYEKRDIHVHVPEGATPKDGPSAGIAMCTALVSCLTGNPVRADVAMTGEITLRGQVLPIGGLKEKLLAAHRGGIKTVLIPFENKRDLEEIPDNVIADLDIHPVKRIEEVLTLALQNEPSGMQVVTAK
GLD-1 RNA inh: GLD-1-TGE RNA interaction inhibition (C. elegans). 320,000 compounds, 0.44% hits. Q17339. purified GLD-1 + fluorescein TGE RNA, fluorescence polarization. inhibition, % at 5.96 µM;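 active means percent inhibition above a per-plate cutoff, the plate mean of test compounds plus 3 SD, cut at about 30% in these data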;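 further: 0% = DMSO wells with GLD-1 and probe and 100% = wells lacking GLD-1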
MEX-5 binding: C. elegans MEX-5 TCR-2 RNA binding activity; AID 1832; MEX-5/FITC-TCR2 RNA binding, fluorescence polarization; hits give low values; 300,000 compounds, 0.38% hits; Q9XUB2; activity score (negative = inhibition of binding), % at 10 µM;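 active means inhibition past about -25% in most replicates, and total fluorescence under double the plate's negative control median, limit read from the data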;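 further: 0% = DMSO and -100% = 5 µM competing unlabeled TCR2 RNA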
Bcl-xL primary: blocks human Bcl-xL binding to Bim BH3 peptide | 320,000 compounds, 0.7% hits | GST-Bcl-xL / FITC-Bim BH3 peptide fluorescence polarization | Q07817 | inhibition, % at 10.9 µM;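 active means inhibition above the mean of all tested compounds plus 3 SD, cutoff set per campaign, cut at about 30% in these data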;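 further: 0% = DMSO wells and 100% = unlabeled Bim-BH3 peptide competitor; inhibitors lower millipolarization by displacing the labeled peptide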
EBV gp42 inh: blocks Epstein-Barr virus glycoprotein 42 binding | Q1HVG2 | Fluorescence polarization binding assay, mP read-out | 220,000 compounds, 0.42% hits | inhibition, % (tested at 21.74 µM) | AID 1085; in the data active means inhibition above about 50%
MCL1-BIM inh: disrupts human MCL1 binding to BIM-BH3 peptide. inhibition, % at 10.9 µM. GST-MCL1 / FITC-Bim-BH3 fluorescence polarization. 320,000 compounds, 0.68% hits. Q07820;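 active means inhibition above the mean inhibition of all tested compounds plus 3 SD, set per campaign, cut at about 40% in these data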;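 further: 0% = DMSO wells and 100% = unlabeled Bim-BH3 peptide control; higher means more loss of mP so more displacement of Bim peptide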
Numbers without * were called inactive.

For CC(C)(CNc1ccc(C(F)(F)F)cc1[N+](=O)[O-])N1CCOCC1 the results were eLon inh 0.1, GLD-1 RNA inh -2.0, MEX-5 binding -0.4, Bcl-xL primary -3.3 and MCL1-BIM inh -5.6.
For O=C(O)C(=O)/C(=C\c1cccc2ccccc12)c1ccc2ccccc2n1 the results were eLon inh -22.4, GLD-1 RNA inh -4.3, MEX-5 binding -39.7*, Bcl-xL primary -33.3, EBV gp42 inh -22.1 and MCL1-BIM inh -53.5.
For COCCNC(=O)C(c1ccc(O)cc1)N(Cc1ccccc1)C(=O)CCC(=O)Nc1nccs1 (centres undefined) the results were eLon inh 3.0, GLD-1 RNA inh 8.0, MEX-5 binding -0.7, Bcl-xL primary -0.1 and MCL1-BIM inh 5.8.
`NC(=O)c1c(NC(=O)c2c(F)cccc2F)sc2c1CCN(Cc1ccccc1)C2` gave eLon inh -48.0, GLD-1 RNA inh -30.6, MEX-5 binding -35.4*, Bcl-xL primary -19.2 and MCL1-BIM inh -22.4.
Screening Cc1ccsc1C1NC(=O)c2c(sc3c2CCN(C)C3)N1 (centres undefined) returned eLon inh -133.7, GLD-1 RNA inh -32.3, MEX-5 binding -5.2, Bcl-xL primary 37.3*, EBV gp42 inh -5.7 and MCL1-BIM inh 30.9.
Cc1nn(-c2ccccc2)c(N2CCCC2)c1/C=N/NC(=O)c1cc(-c2cccnc2)nc2ccccc12 was read as eLon inh 7.5, GLD-1 RNA inh 7.7, MEX-5 binding -28.2*, Bcl-xL primary 6.4, EBV gp42 inh -0.6 and MCL1-BIM inh 8.6.
`CC(C)Cc1nc(N2CCN(C(=O)C(C)C)CC2)c(C#N)c2c1CCC2` gave eLon inh -3.4, GLD-1 RNA inh -0.5, MEX-5 binding -1.3, Bcl-xL primary 3.0, EBV gp42 inh -8.1 and MCL1-BIM inh -2.1.
For Cc1sc(/C=C2\C(=O)ON=C2c2ccccc2)cc1Br the results were GLD-1 RNA inh -10.0, MEX-5 binding -31.2*, Bcl-xL primary -6.0, EBV gp42 inh 6.7 and MCL1-BIM inh -15.0.
For CCOC(=O)c1ccc(CC(=O)c2ccc(O)c(O)c2O)o1 the results were eLon inh 10.5, MEX-5 binding -26.9* and EBV gp42 inh 3.8.
Screening O=C(Nc1c2ccccc2nc2ccccc12)C(Cl)(Cl)Cl returned eLon inh 8.6, GLD-1 RNA inh 18.9, MEX-5 binding -0.9, Bcl-xL primary 36.5*, EBV gp42 inh 8.2 and MCL1-BIM inh 34.6.
`c1ccc(CCC2CCCCN2Cc2nc(C3CC3)no2)cc1` (centres undefined) gave eLon inh 3.5, GLD-1 RNA inh -2.8, MEX-5 binding -2.0, Bcl-xL primary 2.6, EBV gp42 inh -13.8 and MCL1-BIM inh -0.5.
CSc1ncc(C(=O)Nc2cccc(C)c2C)c(C)n1 was read as eLon inh -12.1 and MEX-5 binding 0.4.
`Cc1ccccc1-c1nnc(CN2CCC(C)CC2)o1` gave eLon inh 1.2, GLD-1 RNA inh 37.2*, MEX-5 binding -0.1, Bcl-xL primary -0.3 and MCL1-BIM inh 6.9.
CCN(CC)CCn1c(=O)n(-c2ccc(Cl)cc2)c(=O)c2c3c(sc21)CN(C)CC3 was read as eLon inh -25.3, GLD-1 RNA inh -40.6, MEX-5 binding -13.8, Bcl-xL primary 35.4*, EBV gp42 inh 6.2 and MCL1-BIM inh 36.5.
`O=C(CSc1nc(-c2ccc(F)cc2)nc2c1Cc1ccccc1O2)Nc1cccc(C(=O)O)c1` gave eLon inh -5.4, MEX-5 binding 2.0 and EBV gp42 inh 71.1*.
`Cc1ccc(C)c(NC(=O)C2CCCN(S(=O)(=O)c3c(C)nn(C)c3C)C2)c1` (centres undefined) gave eLon inh 4.4, GLD-1 RNA inh 8.7, MEX-5 binding -1.9, Bcl-xL primary 3.0 and MCL1-BIM inh -0.3.
`COc1ccc(C2/C(=C(/O)c3ccc(C)cc3)C(=O)C(=O)N2CCCN2CCOCC2)cc1` (centres undefined) gave eLon inh -1.3, GLD-1 RNA inh 0.7, MEX-5 binding 2.6, Bcl-xL primary 8.3 and MCL1-BIM inh 7.2.
`OC(c1ccccc1)(c1nc(-c2ccc3c(c2)OCO3)cs1)C(F)(F)F` (centres undefined) gave eLon inh -2.1.
For COc1ccccc1CN(Cc1cc2cc3c(cc2[nH]c1=O)OCCO3)Cc1nnnn1Cc1ccco1 the results were eLon inh 2.9, GLD-1 RNA inh 14.1, MEX-5 binding 3.6, Bcl-xL primary 32.3*, EBV gp42 inh -6.9 and MCL1-BIM inh 30.8.
For COc1cc(/C=C(\CC(=O)O)c2nc3ccccc3s2)cc(OC)c1O the results were eLon inh -28.0, GLD-1 RNA inh -3.9, MEX-5 binding 0.2, Bcl-xL primary 17.4, EBV gp42 inh -13.3 and MCL1-BIM inh 15.3.
For Nn1c(Cc2ccccc2F)nnc1SCC(=O)N1CC(=O)Nc2ccccc21 the results were eLon inh -10.9, GLD-1 RNA inh -3.2, MEX-5 binding 0.0, Bcl-xL primary -3.1, EBV gp42 inh 60.0* and MCL1-BIM inh -11.4.
`Cc1ccc(NC2=Nc3ccccc3N3C2=Nc2c(c(C)nn2-c2ccccc2)C3c2ccc(O)c(O)c2)cc1` (centres undefined) gave eLon inh -7.2 and EBV gp42 inh 77.9*.
COc1ccc(/C=C(\C#N)c2nc3ccc(C)cc3[nH]2)cc1Oc1ccc(C(F)(F)F)cc1[N+](=O)[O-] was read as eLon inh -14.6, GLD-1 RNA inh 1.8, MEX-5 binding -57.6*, Bcl-xL primary -4.0, EBV gp42 inh -2.9 and MCL1-BIM inh -13.4.
`Cc1cc(C(=O)N/N=C/c2ccc(-c3cccc(Br)c3)o2)n[nH]1` gave eLon inh 0.2, GLD-1 RNA inh 1.0, MEX-5 binding -1.9, Bcl-xL primary 3.8, EBV gp42 inh -15.5 and MCL1-BIM inh -0.8.
O=C(CN1CCCc2ccccc21)NC(=O)NCc1ccccc1 was read as eLon inh 7.8, GLD-1 RNA inh -4.5, MEX-5 binding 0.0, Bcl-xL primary 12.8, EBV gp42 inh 0.3 and MCL1-BIM inh 3.7.
For CC(C(=O)NCc1ccccc1)N1CCN(c2ccc(F)cc2)CC1 (centres undefined) the results were eLon inh 0.4, GLD-1 RNA inh -5.4, MEX-5 binding 2.4, Bcl-xL primary 2.9 and MCL1-BIM inh -11.4.
Screening NS(=O)(=O)c1ccc(CNC(=O)c2cc(=O)[nH]c3ccccc23)cc1 returned eLon inh 11.1, GLD-1 RNA inh 0.8, MEX-5 binding 0.8, Bcl-xL primary -5.4 and MCL1-BIM inh -21.9.
For COC(=O)CCC(=O)OC1(C)C(=O)C2=CN(Cc3ccc4c(c3)OCO4)C(c3ccc(OC)cc3)=CC2=C(Br)C1=O (centres undefined) the results were eLon inh -0.9, GLD-1 RNA inh -0.6, MEX-5 binding -2.0, Bcl-xL primary 11.6 and MCL1-BIM inh 5.8.
Cc1ccc(O)c(N=CC2=C(O)c3ccccc3C2=O)c1 was read as eLon inh -10.5, GLD-1 RNA inh 13.8, MEX-5 binding -21.8, Bcl-xL primary 38.1*, EBV gp42 inh 21.4 and MCL1-BIM inh 43.2*.
For COc1cc(C)c(NC(=O)c2cccc(S(=O)(=O)N3CCCC3)c2)cc1OC the results were eLon inh -4.9 and GLD-1 RNA inh 2.1.
